± gives the standard deviation.
Experiments:
Conditions in all cases: modulator concentration 10 µM
[1] = system: RAW-Dual (murine macrophage reporter line); assay: NF-kB reporter (SEAP) activity fold change vs agonist alone; higher = enhanced NF-kB activity
Procedure, shortened: (§1)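 Overnight stimulation with a PRR agonist followed pre-incubation for 1 hour at 37 °C with compound at 10 μM final. This was done in RAW-Dual murine macrophage reporter cells seeded at 50 000 per well in 384-well plates. NF-κB (SEAP, QUANTI-Blue absorbance at 620 nm) and IRF (Lucia luciferase, QUANTI-Luc luminescence) were read from the supernatant. Each reporter's fold change relative to the mean agonist-only control on the same plate was averaged over replicate plates.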

[2] = system: RAW-Dual (murine macrophage reporter line); assay: IRF reporter (Lucia luciferase) activity fold change vs agonist alone; higher = enhanced IRF activity
Procedure, shortened: as §1

[3] = system: RAW-Dual (murine macrophage reporter line); assay: viability score (confluency relative to resting cells, overnight) (fraction); higher = more viable, active = viable (0.7 or more)
Procedure, shortened: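 RAW-Dual macrophages in 384-well plates were incubated overnight with compound, final concentration 10 μM. Confluency images from IncuCyte were processed in IncuCyte software into two masks covering all imaged wells. The viability score is each well's confluency relative to resting cells, and a compound met the cutoff when both masks exceeded 70% of resting cells.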

[4] = agonist: CpG ODN 1826 0.5 ug/mL

Compound | NF-kB reporter [1, 4] | NF-kB reporter ([1]; agonist: LPS 0.1 ug/mL) | NF-kB reporter ([1]; agonist: MPLA […]) | IRF reporter ([2]; agonist: 3'3'-cGAMP 10 ug/mL) | IRF reporter ([2]; agonist: LPS 0.1 ug/mL) | IRF reporter ([2]; agonist: MPLA […]) | viability score [3]
COC(=O)C1=C(C)NC(=O)NC1c1ccc(Cl)c(Cl)c1 (configuration not stated) | 0.979 ± 0.11 | 1.03 ± 0.067 | 0.951 ± 0.04 | 0.992 ± 0.16 | 1.05 ± 0.1 | 0.964 ± 0.24 | 1 (active)
CSc1ccc(C(=O)O)s1 | 1.02 ± 0.13 | 1.08 ± 0.09 | 1.03 ± 0.065 | 1.01 ± 0.21 | 1.03 ± 0.059 | 1.03 ± 0.15 | 1.01 (active)
CCOC(=O)c1ccc(NC(=O)c2sc(NC(=O)c3cc(OC)c(OC)c(OC)c3)c(C(=O)OCC)c2C)cc1 | 1 ± 0.095 | 1.02 ± 0.079 | 0.895 ± 0.058 | 0.969 ± 0.025 | 1.53 ± 0.25 | 1.14 ± 0.12 | 1.01 (active)
O=C(Cn1cnc(-c2ccc(F)cc2)cc1=O)N1CCOCC1 | 0.891 ± 0.06 | 1.07 ± 0.13 | 1.18 ± 0.075 | 1.04 ± 0.047 | 1.3 ± 0.27 | 1.44 ± 0.45 | 0.99 (active)
c1coc(CNc2nc(-c3ccncc3)cs2)c1 | 0.857 ± 0.073 | 0.863 ± 0.13 | 1.25 ± 0.11 | 0.492 ± 0.03 | 1.12 ± 0.08 | 1.14 ± 0.097 | 0.981 (active)
O=S(=O)(NC1CC1)c1cnn(-c2ccccc2)c1 | 0.903 ± 0.048 | 0.908 ± 0.073 | 1.08 ± 0.079 | 1.07 ± 0.062 | 1.3 ± 0.3 | 1.52 ± 0.57 | 0.964 (active)
COc1ccc(NC(=O)CN(c2ccc(C)c(C)c2)S(C)(=O)=O)cc1Cl | 0.912 ± 0.096 | 1.14 ± 0.12 | 0.886 ± 0.032 | 0.857 ± 0.14 | 0.973 ± 0.045 | 0.858 ± 0.079 | 1 (active)
Br.COc1ccc(C2=NN(c3nc(-c4ccc(OC)c(F)c4)cs3)C(c3ccc(OC)cc3)C2)cc1 (configuration not stated) | 0.964 ± 0.068 | 0.997 ± 0.11 | 0.914 ± 0.1 | 0.805 ± 0.071 | 1.22 ± 0.08 | 1.05 ± 0.39 | 1.01 (active)
Cc1cn(-c2cc(NC(=O)c3ccc(C)c(Nc4nccc(-c5cnccn5)n4)c3)cc(C(F)(F)F)c2)cn1 | 0.892 ± 0.22 | 1.17 ± 0.059 | 0.982 ± 0.063 | 0.867 ± 0.032 | 0.943 ± 0.11 | 1.19 ± 0.33 | 0.988 (active)
C=CC(=O)N1CCC(Oc2cc3c(Nc4ccc(Cl)c(Cl)c4F)ncnc3cc2OC)CC1 | 0.879 ± 0.037 | 0.909 ± 0.095 | 1.05 ± 0.061 | 1.08 ± 0.064 | 1.36 ± 0.3 | 1.49 ± 0.48 | 0.97 (active)
CC(=O)Nc1ccc(S(=O)(=O)N2CCCc3ccccc32)cc1 | 1.15 ± 0.092 | 0.888 ± 0.081 | 1.09 ± 0.1 | 1.13 ± 0.043 | 1.27 ± 0.24 | 1.54 ± 0.32 | 0.984 (active)
NC(N)=NN=Cc1ccc(OS(=O)(=O)c2ccccc2)cc1 | 0.0965 ± 0.0075 | 0.954 ± 0.048 | 1.18 ± 0.14 | 0.929 ± 0.044 | 0.93 ± 0.058 | 1.04 ± 0.13 | 0.433 (inactive)
CC(=O)Oc1ccccc1C(=O)O | 1.01 ± 0.085 | 1.05 ± 0.079 | 0.959 ± 0.048 | 1.02 ± 0.068 | 0.964 ± 0.044 | 0.884 ± 0.11 | 0.998 (active)
CN1CCN(C(=O)N2CCC3(CC2)CC3(F)F)CC1 | 1.1 ± 0.07 | 0.939 ± 0.12 | 0.974 ± 0.025 | 0.894 ± 0.035 | 0.914 ± 0.086 | 0.815 ± 0.086 | 0.996 (active)
CNC(=O)C(=O)Nc1cc(Cl)ccc1C | 1.07 ± 0.18 | 1 ± 0.078 | 0.912 ± 0.08 | 1.01 ± 0.042 | 1.25 ± 0.15 | 1.3 ± 0.19 | 1 (active)
Cc1ccc(CSc2nc3sc4c(c3c(=O)n2-c2ccccc2)CC(C)(C)OC4)c(C)c1 | 0.984 ± 0.093 | 1.06 ± 0.075 | 0.91 ± 0.054 | 1.05 ± 0.039 | 1.41 ± 0.12 | 1.1 ± 0.21 | 1.02 (active)
Cc1cc(-c2ccc(N=Cc3ccc(Cl)c([N+](=O)[O-])c3)c(C)c2)ccc1N=Cc1ccc(Cl)c([N+](=O)[O-])c1 | 1.01 ± 0.056 | 1.01 ± 0.073 | 1.02 ± 0.065 | 0.821 ± 0.031 | 1.38 ± 0.11 | 1.13 ± 0.19 | 1 (active)
COc1ccc(Nc2nc(Nc3ccc4ncccc4c3)nc(N3CCOCC3)n2)cc1 | 0.279 ± 0.013 | 1.36 ± 0.11 | 2.85 ± 0.15 | 0.34 ± 0.015 | 1.61 ± 0.24 | 2.74 ± 0.57 | 0.904 (active)
CN(CC(=O)O)c1nc2ccc(OC(F)(F)F)cc2s1 | 0.821 ± 0.15 | 1.03 ± 0.13 | 0.736 ± 0.064 | 0.892 ± 0.048 | 0.941 ± 0.17 | 0.952 ± 0.14 | 1.01 (active)
Cc1nc[nH]c1CN1CCc2c(c3ccccc3n2C)C1=O.Cl | 1.13 ± 0.28 | 1.08 ± 0.12 | 0.903 ± 0.08 | 0.903 ± 0.041 | 1.31 ± 0.2 | 1.12 ± 0.11 | 1 (active)
COc1cccc(O)c1O | 1.72 ± 0.1 | 0.627 ± 0.083 | 0.321 ± 0.013 | 0.479 ± 0.022 | 0.422 ± 0.03 | 0.0889 ± 0.013 | 0.935 (active)
O=S(=O)(Nc1ccnc2ccccc12)c1ccccc1 | 0.928 ± 0.075 | 0.88 ± 0.066 | 0.936 ± 0.088 | 0.858 ± 0.03 | 1.12 ± 0.11 | 1.15 ± 0.19 | 1.03 (active)
Cl.Cl.Cn1cc(CNCC2CCN(c3ncc(C(=O)NO)cn3)CC2)c2ccccc21 | 1.84 ± 0.11 | 1.72 ± 0.15 | 2.69 ± 0.12 | 0.067 ± 0.0071 | 0.396 ± 0.025 | 0.692 ± 0.054 | 0.0605 (inactive)
CCn1c(=O)c(-c2ccn[nH]2)cc2c(C)nc(N)nc21 | 0.877 ± 0.054 | 1.01 ± 0.093 | 1.17 ± 0.065 | 1.01 ± 0.048 | 1.33 ± 0.23 | 1.45 ± 0.53 | 1 (active)
CCS(=O)(=O)N1N=C(c2ccc(NS(C)(=O)=O)cc2)CC1c1ccccc1 (configuration not stated) | 0.947 ± 0.073 | 0.998 ± 0.078 | 1.12 ± 0.12 | 0.963 ± 0.034 | 1.29 ± 0.15 | 1.4 ± 0.23 | 1.02 (active)
O=C1OC(c2ccc3ccccc3c2)=NC1=Cc1ccc(Br)c([N+](=O)[O-])c1 | 0.963 ± 0.15 | 0.878 ± 0.08 | 0.896 ± 0.1 | 0.861 ± 0.04 | 1.16 ± 0.11 | 1.19 ± 0.24 | 0.998 (active)
